# Screening results (PubChem BioAssay)
# KKLEB tox = CF airway cell cytotoxicity counter-screen. KKLEB CF airway cells viability, ATPlite luminescence, overnight; stronger effect = lower value; cells stimulated with P. aeruginosa culture filtrate. activity change (cytotoxicity), % at 5 µM. 0.36% of 360,000 active;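 active = corrected activity change at or below -50% at 5 µM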
# CF NFkB block = inhibitors of cystic fibrosis induced NF-kB; KKLEB NF-kB-GFP reporter, PAF-induced, GFP fluorescence overnight; inhibition, % at 5 µM; 0.86% of 360,000 active;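 active = at least 50% inhibition at 5 µM, scaled per plate between neutral and stimulator controls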;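 note: PAF is a Pseudomonas aeruginosa culture filtrate used as stimulus; plate controls were PAF-stimulated DMSO wells for no effect and unstimulated DMSO wells for full effect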
# Shn3 inh set2 = Schnurri-3 reporter inhibition in Clone20 osteoblasts | 0.52% of 360,000 active | AID 588674 | inhibition, % at 12.5 µM | Clone20 osteoblast Shn3 3'UTR firefly luciferase, 24 h;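 active = mean inhibition of at least 75% with every replicate also reaching 75%; inconclusive = mean inhibition at least 75% but some replicate below; inactive = mean inhibition below 75%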;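 note: 0% = median of neutral control wells and 100% = pilot-screen positive control compound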
# Peg3 prom inh-1 = reduces Peg3 promoter-driven luciferase expression in HeLa; HeLa PEG-Prom luciferase reporter, luminescence, overnight; 1.7% of 360,000 active; AID 588405; inhibition, % at 20 µM;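 active = inhibition of at least 50% at 20 µM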
# EBV LMP1 NFkB = Epstein-Barr LMP1 NF-kappaB reporter inhibition; LMP1-induced NF-kappaB luciferase reporter cells, luminescence; inhibition, % at 12.5 µM; AID 504558; 0.69% of 350,000 active; in the data active = inhibition above about 41%; inconclusive = no clear call, values can overlap the other calls;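 note: 0% = neutral control wells and 100% = reference inhibitor control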
# TRPM1 prom inh = inhibitors of MITF-driven TRPM1 promoter in melanoma cells | SK-MEL-5 TRPM1 promoter luciferase, 24 h | inhibition, % at 12.5 µM | 0.83% of 330,000 active;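 active = mean inhibition across replicates of 60% or more, whatever share of single replicates reaches that level; inconclusive = some that reach 60%, reason not given; inactive = mean inhibition across replicates below 60%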
# Peg3 prom inh-2 = confirmation of Peg3 promoter inhibitors; HeLa PEG-Prom luciferase reporter, luminescence, overnight; AID 602417; inhibition, % at 20 µM; shares compounds with Peg3 prom inh-1; 84% of 1,300 active;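 active = at 20 µM dose, 40% or more inhibition averaged across four replicates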
# * hit, by the source's call; ? = inconclusive; . = no result given. An excerpt weighted towards active compounds, which were near 2.9% of everything screened.
SMILES,KKLEB tox,CF NFkB block,Shn3 inh set2,Peg3 prom inh-1,EBV LMP1 NFkB,TRPM1 prom inh,Peg3 prom inh-2
CN(C)CCNC(=O)c1sc2nc(-c3ccccc3)cc(C(F)(F)F)c2c1N,-2,-8,2,61*,-7,8,70*
CC(C)NC(=O)Nc1ccc2c(c1)C(=O)N([C@H](C)CO)C[C@H](C)[C@@H](CN(C)S(=O)(=O)c1ccc(F)cc1)O2,0,-29,-16,-9,4,-2,.
CCCCNC(=S)Nc1ccc2nc3n(c(=O)c2c1)CCCCC3,2,-4,-12,-26,0,-1,.
Cc1nn(-c2nc3ccccc3[nH]2)c(=O)c2ccccc12,-78*,-12,93*,104*,81*,96*,99*
CC12C=CC(=O)C=C1CCC1C3CCC(O)(C(=O)CO)C3(C)CC3OC312 (centres undefined),10,-3,7,13,-3,-2,.
Cc1cccc(C)c1C(O)c1ncc(-c2cccc3ccccc23)[nH]1 (centres undefined),-8,11,15,7,.,.,.
Nc1ccc(N(CCO)CCO)cc1,-3,6,3,8,5,6,.
c1ccc(-c2nnc(-c3ccccc3)c(-c3c[nH]c4ccccc34)n2)cc1,-1,3,2,24,-6,-17,.
Cc1ccc(S(=O)c2ccc([N+](=O)[O-])c3nonc23)cc1 (centres undefined),-4,-10,5,51*,5,.,98*
CCN(CC)CCN1CCN(c2cncc(-c3ccc4ccccc4c3)n2)CC1,-12,-8,-23,71*,.,.,90*
O=C(N/N=C/c1cc([N+](=O)[O-])ccc1O)c1ccc(COc2ccc3c(c2)CCC3)o1,-21,45,88*,52*,-48,47,45*
C[C@@]12C(=O)Nc3cc(Cl)ccc3C(=O)N1[C@H]1c3cc(Cl)ccc3OC[C@@H]1[C@@H]2c1ccccc1,-37,24,27,56*,2,-4,57*
CC(=O)C1=CCC(c2ccc(C)cc2)N(S(=O)(=O)c2ccc(Cl)cc2)C1 (centres undefined),6,8,-6,15,.,.,.
N#Cc1nnn2c1nc(N)c1c(Cl)cccc12,-9,-30,-4,38,.,.,.
Cn1c(=O)c(Oc2cc(Cl)cc(Cl)c2)nc2ccccc21,-10,10,-2,68*,-8,0,36
COc1ccc(-n2c(=O)c(CCC(=O)N(C)Cc3ccccc3C)nc3ccccc32)cc1,1,-2,16,19,2,-5,.
CN(C)c1ccc(/C=C2\SC(=O)N(CCc3nnc(N)s3)C2=O)cc1,-45,-20,69,72*,73*,83*,54*
COc1ccc(NC(=O)c2sc(=O)n(Cc3ccc(F)c(Cl)c3)c2C)cc1OC,-1,-28,13,1,.,.,.
COc1cccc(/C=N/Nc2ccc(C(=O)O)cc2)c1O,7,0,92*,101*,83*,105*,94*
CCOC(=O)c1c(NC(=O)COc2ccccc2F)sc2c1CC(C)(C)NC2(C)C,-11,23,-23,86*,-22,71*,80*
CC1CCN(C(=O)COC(=O)c2cccc(S(=O)(=O)N3CCOCC3)c2)CC1,-3,-9,2,7,4,.,.
Cc1ccc(S(=O)(=O)N2CCCCC2)cc1C(=O)N(C)CC(=O)Nc1ccc(Cl)c(C(F)(F)F)c1,-23,4,60,53*,-8,20,56*
COc1cccc(/C=N/NC(=O)c2ccc3nc[nH]c3c2)c1O,3,-5,16,0,14,5,.
Cc1cc(C(=O)COC(=O)c2ccccc2O)c(C)n1Cc1cccs1,-44,13,91*,91*,87*,90*,87*
Cn1cccc1-c1cc(C(=O)N/N=C/c2cc(Br)ccc2O)[nH]n1,7,4,80,58*,33,62*,62*
SMILES,KKLEB tox,CF NFkB block,Shn3 inh set2,Peg3 prom inh-1,EBV LMP1 NFkB,TRPM1 prom inh,Peg3 prom inh-2
Cc1ccccc1OCC(O)CNC1CCC(NCC(O)COc2ccccc2C)CC1 (centres undefined),-37,38,97*,101*,-35,99*,99*
CC12C=CC(=O)C=C1CCC1C2CCC2(C)C(C(=O)CO)CCC12 (centres undefined),-12,11,20,-4,-2,7,.
N=c1c(-c2nc3ccccc3[nH]2)cc(C(=O)c2ccco2)nn1-c1ccccc1,-14,2,-1,29,2,15,.
CCN(CCO)c1ccc(N=Nc2cc(C)[nH]n2)cc1,-14,1,15,72*,63*,76*,56*
Cn1nnnc1Sc1ncnc2scc(-c3ccsc3)c12,7,47,-20,95*,43*,82*,96*
C[C@@H]1CN([C@@H](C)CO)S(=O)(=O)c2ccc(C#CC(C)(C)O)cc2O[C@H]1CN(C)C(=O)C1CCCCC1,-2,-23,-6,0,5,.,.
CCOc1ccccc1NC(=O)c1oc2ccccc2c1NC(=O)C1CCCO1 (centres undefined),-3,-4,-18,74*,-11,-3,40
Cc1nnnn1/C(=C\c1ccccc1)C(=O)OCC(=O)NC(C)(C)C,-10,11,-15,-22,4,4,.
CC(C)(C)c1ccc(/C=N/Nc2ccc(C(=O)O)cc2)cc1,-2,18,50,80*,32,89*,73*
CCCCCCCCO,0,8,3,-15,-2,0,.
CCN1CCCSC1=S,8,6,26,-4,.,.,.
CCCC(=O)NC(c1ccccc1)c1ccc2cccnc2c1O (centres undefined),0,-9,93*,53*,40,65*,63*
COc1ccc(OC)c(CN2CCN(C(=O)c3ccc(S(=O)(=O)N4CCCCCC4)cc3)CC2)c1,-13,-8,23,16,2,.,.
CC(=O)NC(c1ccccc1)c1cc([N+](=O)[O-])c2cccnc2c1O (centres undefined),-1,17,-11,61*,2,14,63*
